Results from PubChem BioAssay AID504883 (The Scripps Research Institute Molecular Screening Center, 2011).
Activity calls are given as the source filed them.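 The calls were made as follows: active = EC50 at or below 10 µM; inactive = EC50 above 10 µM.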

test: fluorescence polarization artefacts without PKA proteins – biochemical, 1536-well HTS, artefact control for PKA-R1A complex activator project, dose response (AID 504883); details: Cy5-IP20 peptide alone, fluorescence polarization artifact counterscreen

Question: Which EC50 does the source give for `Nc1nc2c(nc(Br)n2[C@@H]2O[C@@H]3COP(=O)(O)O[C@H]3[C@H]2O)c(=O)[nH]1` here?
Answer: Its EC50 is > 114 µM (inactive).

Question: Which EC50 does the source give for `CCOP1(=O)OCC2OC(n3cnc4c(N)ncnc43)C(O)C2O1` (stereo unspecified) here?
Answer: The EC50 was > 114 µM (inactive).

Question: Which EC50 does the source give for `CCCC(=O)Nc1ncnc2c1ncn2[C@@H]1O[C@@H]2COP(=O)(O)O[C@H]2[C@H]1OC(=O)CCC` here?
Answer: The EC50 was > 114 µM (inactive).

Question: For `CCCC(=O)Nc1ncnc2c1ncn2[C@@H]1O[C@@H]2OP(=O)(O)OC[C@H]2[C@H]1OC(=O)CCC`, which EC50 is on record?
Answer: Its EC50 is > 114 µM (inactive).

Question: Which EC50 does the source give for `Nc1ncnc2c1nc(Sc1ccc(Cl)cc1)n2[C@@H]1O[C@@H]2COP(=O)(O)O[C@H]2[C@H]1O` here?
Answer: Its EC50 is > 114 µM (inactive).

Question: For `Nc1ncnc2c1nc(Br)n2[C@@H]1O[C@@H]2COP(=O)(O)O[C@H]2[C@H]1O`, which EC50 is on record?
Answer: Its EC50 is > 114 µM (inactive).
